Only some compounds are listed: those with a hit (about 2.1% of all), similar ones and a draw of the others.
Abeta rescue: restores growth of yeast expressing A-beta42 peptide | Potency, µM (highest dose often 46.1 µM), actives largely listed as activators | 0.063% of 410,000 active | yeast expressing A-beta42, growth rescue, OD600, 48 h; response scale: 0% DMSO, 100% iron-clioquinol control; note: nearly all actives have a fitted effect of over 55% in size
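Yeast growth medium received pinned compounds, then yeast cells expressing toxic A-beta were added; plates incubated at 30 C for 48 hr. Growth read as absorbance at 600 nm, normalized to DMSO and equimolar FeCl3 plus clioquinol controls.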
aSyn rescue: alpha-synuclein toxicity inhibition in yeast | Yeast expressing alpha-synuclein, growth rescue, BacTiter-Glo, 24 h | Potency, µM (doses to about 46.1 µM), for inactives: at the highest dose growth rescue (activation), hits mostly activators | 0.14% of 370,000 active; note: % of control where 0% means no effect; nearly all actives have a fitted effect of over 65% in size
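Readout is rescue of growth in alpha-synuclein-expressing yeast, so inhibitors of toxicity appear as activators. Growth after 24 hr at 30 deg C in galactose medium is quantified by luminescence.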
TDP43 rescue: rescues yeast growth from TDP-43 toxicity; Potency, µM (highest dose often 46.1 µM), without a hit: at the highest dose growth rescue (activation), actives largely listed as activators; 1.8% of 410,000 active; AID 652104; TDP-43 expressing yeast growth rescue, BacTiter-Glo, 24 h; note: % of control where 0% means no effect; nearly all actives have a fitted effect of over 50% in size
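Cell-based yeast growth screen: TDP-43 expression induced in galactose, inoculum OD600=0.02 after raffinose pregrowth to mid-log. Read-out BacTiter-Glo luminescence at 24 hr, 30 deg C; inhibition of toxicity seen as signal increase.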
FUS yeast rescue: suppressors of FUS proteinopathy in yeast; 0.24% of 390,000 active; AID 1347120; S. cerevisiae FUS-expressing, growth rescue, OD600, 24 h; Potency, µM (top dose mostly 76.6 µM), most hits filed as activators;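 note: plate controls were DMSO vehicle for no effect and reference control for full effect; nearly all actives have a fitted effect of over 55% in size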
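Compound concentration series was pinned onto galactose-induced FUS-expressing yeast seeded at OD 0.005. Plates sat 24hr at 30C; absorbance at 600 nm gave growth. DMSO served as background control.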
* marks the source's active call; other numbers are inactive results. Calls come from the whole dose curve; as a rule, active = well fitted curve in the direction sought with a large enough effect; inconclusive = small, poorly fitted or top-dose-only effect, or another doubt; inactive = no such curve, though single readings can be large; an effect the other way counts as inactive or inconclusive. Potency is the fitted concentration of half-maximal effect.

For COc1ccc2nc(C)cc(Sc3nc4ccccc4s3)c2c1 the results were Abeta rescue inactive, aSyn rescue 12.6%, TDP43 rescue 25.1µM* and FUS yeast rescue inactive.
For O=C(NCc1ccc(C(=O)N2CCOCC2)cc1)c1cccc(Br)c1 the results were FUS yeast rescue inactive.
Screening NC(=O)[C@@H]1CC2(CC(c3cccc(NC(=O)COc4ccc(Cl)cc4)c3)=NO2)CN1C(=O)c1ccccc1 (stereo partly specified) returned Abeta rescue inactive, aSyn rescue 10.2%, TDP43 rescue 5.2% and FUS yeast rescue inactive.
Screening Cc1onc(-c2ccccc2)c1C(=O)OCC(=O)c1ccc(F)cc1 returned Abeta rescue inactive, aSyn rescue 0.3%, TDP43 rescue 20µM* and FUS yeast rescue inactive.
Screening Cc1cccc(C2=NN(c3ccc(Br)cc3)[C@@H](C(=O)N3CCOC3=O)[C@@H]2C)c1 returned Abeta rescue inactive, aSyn rescue inconclusive, TDP43 rescue 11.4% and FUS yeast rescue inactive.
Screening N/C(=N\OC(=O)c1ccc(F)cc1)c1cccc([N+](=O)[O-])c1 returned Abeta rescue inactive, aSyn rescue -8.4%, TDP43 rescue 12.6µM* and FUS yeast rescue inactive.
For CCC(C)(C)C(=O)O[C@H]1C[C@@H](C)C=C2C=C[C@H](C)[C@H](CC[C@@H]3C[C@@H](O)CC(=O)O3)[C@H]21 the results were Abeta rescue inactive, aSyn rescue 15.7%, TDP43 rescue 14.1µM* and FUS yeast rescue inactive.
For COc1ccc(-c2nc(Cn3c(SCc4ccc(F)cc4)nc4cccnc43)c(C)o2)cc1 the results were Abeta rescue inactive, TDP43 rescue 25.0% and FUS yeast rescue inactive.
Screening CC(C)CC1C(=O)N(Cc2cn(CCC3OCCO3)nn2)CCS(=O)(=O)N1Cc1ccc(-c2ccccc2)cc1 (stereo unspecified) returned Abeta rescue inactive, aSyn rescue 0.0%, TDP43 rescue 22.4µM* and FUS yeast rescue inconclusive.
For O=C(COc1ccccc1)Nc1ccccc1C(=O)NCc1ccco1 the results were Abeta rescue inactive, aSyn rescue 0.7%, TDP43 rescue 20µM* and FUS yeast rescue inactive.
For CCOC(=O)/C(=C\c1ccccc1)C(=O)c1cc(C(C)=O)c(Nc2ccccc2)s1 the results were Abeta rescue inactive, aSyn rescue 28.3%, TDP43 rescue -11.4% and FUS yeast rescue inactive.
O=C1c2ccccc2NC(c2c(Cl)cccc2Cl)N1Cc1ccccc1 (stereo unspecified) was read as Abeta rescue inactive, aSyn rescue -9.7%, TDP43 rescue 25.1µM* and FUS yeast rescue inactive.
CCCC(=O)N1c2nc(-c3ccco3)nn2C2(CCCCC2)[C@@H]2CCCC[C@@H]21 was read as Abeta rescue inactive, TDP43 rescue 5.6% and FUS yeast rescue inconclusive.
Cc1oc(-c2ccccc2F)nc1CSCC(=O)N1CCN(c2ccccc2)CC1 was read as Abeta rescue inactive, TDP43 rescue 31.6µM* and FUS yeast rescue inactive.
Screening Cc1cccc(CN2C(=O)c3ccccc3S(=O)(=O)c3ccc(C(=O)N(C)Cc4ccccc4)cc32)c1 returned Abeta rescue inactive, TDP43 rescue 14.4% and FUS yeast rescue inconclusive.
`NC(=O)[C@@H]1CC2(CC(c3cccc(NC(=O)CC(c4ccccc4)c4ccccc4)c3)=NO2)CN1C(=O)c1ccc(Cl)cc1` (stereo partly specified) gave Abeta rescue inactive, aSyn rescue -0.1%, TDP43 rescue -9.4% and FUS yeast rescue 28.2µM*.
For Clc1ccc(CNc2ncnc3onc(-c4ccc(Cl)cc4)c23)cc1 the results were Abeta rescue inactive, TDP43 rescue 12.6µM* and FUS yeast rescue inconclusive.
COc1ccc(N(C)C(=O)c2ccc3c(Cl)c4c(nc3c2)CCCC4)c(OC)c1 was read as Abeta rescue inactive, aSyn rescue 5.7%, TDP43 rescue 9.1% and FUS yeast rescue inconclusive.
`CCc1c(-c2ccccc2)nc2ccccc2c1C(=O)NCc1ccc(C)cc1` gave Abeta rescue inactive, TDP43 rescue 35.5µM* and FUS yeast rescue inconclusive.
For O=C(NC(=S)Nc1ccccc1Br)C1CCCC1 the results were Abeta rescue inconclusive, aSyn rescue -1.1%, TDP43 rescue 15.8µM* and FUS yeast rescue inactive.
O=C(NCc1ccccc1Cl)c1cccc(C(F)(F)F)c1 was read as Abeta rescue inactive, aSyn rescue 7.4%, TDP43 rescue 35.5µM* and FUS yeast rescue inactive.
`COCCN1C(=O)C(=O)/C(=C(/O)c2ccc(S(=O)(=O)N3CCOCC3)cc2)C1c1cccc(O)c1` (stereo unspecified) gave Abeta rescue inactive, aSyn rescue 4.4%, TDP43 rescue -10.0% and FUS yeast rescue inactive.
Screening O=c1c(Cl)c(Cl)cnn1Cc1ccccc1Cl returned Abeta rescue inactive, aSyn rescue 4.5% and TDP43 rescue 35.5µM*.

Source: PubChem BioAssay
